We go through 40 molecules from PubChem BioAssay (NCATS).

Calls of active or inactive are those of the source. A call without a number means that no potency is given here. Calls follow the shape of the dose curve; as a rule, active = well fitted activation curve with a large enough effect; inconclusive = small, poorly fitted or top-dose-only effect; inactive = flat fitted curve, though single readings scatter.

The nature of this experiment: Cellular Toxicity (caspase-3) SHSY5Y (AID 657). To be noted: SH-SY5Y caspase-3 activation; series mostly up to 91.7 µM. The text has this: NIH Chemical Genomics Center [NCGC]
NIH Molecular Libraries Screening Centers Network [MLSCN]
National Institutes of Environmental Health Sciences [NIEHS]
National Toxicology Program [NTP]
We have developed a 1536-well cell-based assay for quantitative high throughput screening (qHTS) against a number of cell lines to determine in vitro caspase 3/7 activity of small molecules. This particular assay uses the SH-SY5Y cell line which is derived from human neuroblastoma.
NCGC Assay Protocol Summary:
The Caspase-Glo 3/7 assay (Promega) is a homogeneous method to measure caspase-3 and caspase-7 activities in cultured cells. The quantitation of caspase 3/7 activity is based on the cleavage of a peptide-aminoluciferin substrate. After caspase cleaves the substrate the free aminoluciferin is liberated and serves as the substrate of luciferase, which generates the light. The luminescent signal is proportional to the amount of caspase 3/7 activity present.
Using the Caspase-Glo 3/7 assay, the amount of caspase 3/7 activity was measured in the SH-SY5Y cell line with complete culture medium following compound treatment for 16 hours. The assay was performed in opaque white 1536-well plates. In the screen, staurosporine and doxorubicin were used as positive controls. Library compounds were measured for their ability to cause the activation of caspase 3/7 in the cell line, as reflected by an increase in luminescence signal, in a concentration-dependent manner. Data were normalized to the controls for basal activity (DMSO only) and 100% stimulation (10 uM staurosporine). AC50 values were determined from concentration-response data modeled with the standard Hill equation.
qHTS protocol for caspase 3/7 assay in SH-SY5Y cells
[Step] [Parameter] [Value] [Description]
1. Reagent; 5 uL; 1500 SH-SY5Y cells/well
2. Time; 5 hr; 37 °C incubation
4. Controls; 23 nL; doxorubicin 7 pM to 100 uM & staurosporine 1.4 pM to 20 uM
5. Time; 16 hr; 37 °C incubation
6. Reagent; 5 uL; Caspase-Glo 3/7 reagent
7. Time; 1 hr; Room Temperature
8. Detection; Luminescence; Viewlux plate reader
Keywords: caspase 3/7, apoptosis, SH-SY5Y cell line, luminescence, NTPHTS, NTPHTS_NCGC, NIEHS, EPA, DSSTox, MLSMR, MLSCN, NIH Roadmap, qHTS, NCGC
On to `c1c[nH]cn1`, for which the Potency entry was “inactive”.

As for `CC(=O)CC(=O)Nc1ccccc1`, the Potency entry is “inactive”.

Turning to `O=[N+]([O-])c1cccc(I)c1`, the Potency entry was “inactive”.

In the case of `O=c1[nH]ncc2ccccc12`, the Potency result was “inactive”. The entry for `CC/C=C/C/C=C/C/C=C/CCCCCCCC(=O)OCC` is “inactive”; for `Nc1ccccc1O` it is “inactive”; for `C=CC(=O)CC` it is “inactive”. The entry for `c1cc2c3c(c1)ccc1cccc(c13)C2` is “inactive”; for `C=CC1CO1` (stereo not given) it is “inactive”. For the molecule `CC(=O)OC1CC(C)OC(C)O1` (stereo not given), the Potency result is “inactive”. For `N=C1C=CC(=C(c2ccc(N)cc2)c2ccc(N)cc2)C=C1`, the Potency entry is “inactive”.

Consider `Brc1cc(Br)c(Oc2cc(Br)c(Br)cc2Br)cc1Br`, for which the Potency result was “inactive”. As for `Cc1ccc(S(N)(=O)=O)cc1`, the Potency entry is “inactive”. With `Cc1cc2nc(N)sc2cc1C` the entry was “inactive”. The entry for `CCOc1ccc2nc(N)sc2c1` is “inactive”; for `c1ccc2c(c1)ccc1ccccc12` it is “inactive”. The entry for `CCC(Cl)CC(Cl)C(Cl)C(Cl)C(Cl)C(C)Cl` (stereo not given) is “inactive”; for `Cc1c2ccccc2c(C)c2c1ccc1ccccc12` it is “inactive”.

As to `O=[N+]([O-])c1ccc(F)cc1F`, the Potency result was “inactive”. With `Nc1ccc(N)c(Cl)c1` the entry was “inactive”; with `Cc1ccc(O)c(N)c1`, “inactive”; with `C=C(C#N)C(=O)OCC`, “inactive”.

As for `c1ccc(Nc2cccc3ccccc23)cc1`, the Potency result was “inactive”.

Consider `O=C1OC(=O)c2ccccc21`, for which the Potency entry is “inactive”. On to `C/C(Cl)=C/CCl`, for which the Potency result was “inactive”.

On to `CN(C)c1ccc(Cc2ccc(N(C)C)cc2)cc1`, for which the Potency result was “inactive”. The entry for `CCCCC(CC)COCCCN` (stereo not given) is “inactive”. With `Oc1ccc2c(c1)OCO2`, the Potency result is “inactive”. With `Nc1ccc(-c2ccc(N)c(O)c2)cc1O` the entry was “inactive”; with `CCc1ccc(C(c2ccc(CC)cc2)C(Cl)Cl)cc1`, “inactive”. With `Nc1ccc(N=Nc2ccccc2)c(N)c1` the entry was “inactive”.

As for `O=C1c2ccccc2C(=O)C1(O)O`, the Potency entry is “inactive”.

Regarding `CC(=O)OC(C(=O)c1ccccc1)c1ccccc1` (stereo not given), the Potency result is “inactive”. With `Nc1cc([N+](=O)[O-])ccc1O` the entry was “inactive”; with `CC(=O)Nc1cccc(C)c1`, “inactive”; with `COc1ccc([N+](=O)[O-])cc1N`, “inactive”. Regarding `CCCCCCCCOc1ccc(C(=O)O)cc1`, the Potency entry was “inactive”. The entry for `O=C(OCc1ccccc1)c1ccccc1O` is “inactive”; for `Cc1ccccc1OCC1CO1` (stereo not given) it is “inactive”; for `CC(=O)OCc1ccc2c(c1)OCO2` it is “inactive”.
